In PubChem BioAssay AID652104 (National Center for Advancing Translational Sciences (NCATS), 2013):
The whole screen tested about 410,000 compounds, of which about 7,200 (1.8%) were called active. Not shown: some 7% with an inconclusive outcome. The sample holds actives, similar compounds and a random draw of the others, so the mix is not that of the screen. Calls follow the shape of the dose curve; as a rule, active = well fitted activation curve with a large enough effect; inconclusive = small, poorly fitted or top-dose-only effect, or another doubt; inactive = no such curve, though single readings can be large or run the other way.

Assay: qHTS of TDP-43 Inhibitors; also: nearly all actives have a fitted effect of over 50% in size; as to growth rescue (activation): % of control where 0% means no effect
Conditions: TDP-43 expressing yeast growth rescue, BacTiter-Glo, 24 h; series mostly up to 46.1 µM; growth rescue (activation): at the top concentration
Description: The goal of this project is to identify new chemical probes capable of reversing the toxicity associated with TDP-43 which is associated with frontotemporal lobar degeneration and amyotrophic lateral sclerosis. These compounds will provide a complementary approach to deciphering the tangled mechanisms of toxicity and protection that we have uncovered through genome-wide genetic screens and are beginning to uncover in a large-scale proteomics analysis with mass spectroscopy.
To this end, a miniaturized assay was developed to be screened against the Molecular Libraries Small Molecule Repository (MLSMR) to discover TDP-43 inhibitors. Please note that in the set-up this yeast-based assay compounds that inhibit as TDP-43, have a read-out as activators.
NIH Chemical Genomics Center [NCGC]
NIH Molecular Libraries Probe Centers Network [MLPCN]
Assay Submitter (PI): Susan Lindquist, Whitehead Institute/MIT
Dispense 2.5 microL yeast galactose medium per 1536-well plate, pin compound, dispense 2.5 microL TDP-43 expressing yeast in galactose medium at OD600=0.02 (pregrown in raffinose medium to mid-log phase) per well, incubate for 24 hr at 30 deg C, and cell growth will be measured using 5 microL of Bactiter/Glo reagent to entire plate and read using Luminescence Protocol in ViewLux.
Potency is read from the fitted curve at half-maximal effect.

Growth rescue (activation), inactive:
COc1ccc(-c2cc(C(=O)NCc3cc(OC)c(OC)c(OC)c3)[nH]n2)cc1 -13%
CCOc1ccc(NC(=O)CSc2c3c(nc4ccccc24)CCCC3)cc1 16.7%
CCN(CCCNC(=O)CSc1cc(=O)n(C)c2cc(Cl)ccc12)c1cccc(C)c1 -25.5%
COC(=O)c1ccccc1NC(=O)c1cnn(-c2ccc(F)cc2)c1-n1cccc1 0%
COc1ccc(NC(=O)N2CCCC(c3nc(-c4ccc(F)cc4)no3)C2)cc1 (stereo not given) -8.68%
Cc1cccc(C)c1NC(=O)CNC(=O)c1c(C)nn(-c2ccccc2)c1C 21.2%
COc1ccc(OC)c(-n2nnc3c(sc4nc(C)c(Br)c(C)c43)c2=O)c1 14.9%
CCOc1ccc(-n2nc3ccc(NC(=O)c4ccc(OC)c(Cl)c4)cc3n2)cc1 10.4%
CCC(=O)Nc1ccc2nc(SCC(=O)N3CCc4ccccc43)sc2c1 -8.25%
COc1cccc(C(NC(C)=O)c2nc(-c3ccccc3OC)cs2)c1 (stereo not given) 13.7%
Cc1cc(=O)n(CC(=O)Nc2cccc([N+](=O)[O-])c2)c(-n2nc(C)cc2C)n1 28.7%
CCCn1c2ccccc2c2cnn(CC(=O)NCCCOC(C)C)c(=O)c21 15.2%
O=C(NCCCN1CCN(c2cccc(Cl)c2)CC1)c1nnc(Cc2ccc(F)cc2Cl)o1 14.6%
Cc1ccc(NC(=O)CSc2nnc3[nH]c(=O)cc(C)n23)cc1Cl 21.8%
CCN(CCCNC(=O)c1ccc(Sc2ccc(C)cc2)c(NC(C)=O)c1)c1cccc(C)c1 14.4%
O=C(COc1ccc(Cl)cc1)Nc1ccccc1OCc1cc(=O)n2ccccc2n1 12.3%
CCCCCn1c(=O)[nH]c2cc(C(=O)Nc3cc(C)cc(C)c3)ccc2c1=O 9.06%
CCn1c(CN2C(=O)CSc3ccccc32)n[nH]c1=S -24.2%
COc1ccc(CN2CCOC2=O)cc1OC 5.01%
Cn1c(=O)c2c(ncn2CC(=O)Nc2cccc(C(F)(F)F)c2)n(C)c1=O 20.5%
COc1ccc(CNC(=O)c2ccc3c(O)c(S(=O)(=O)c4ccccc4)c(=O)[nH]c3c2)cc1 6.56%
O=C(c1cnn(-c2ccc(Cl)cc2)c1)c1ccccc1O -10.9%
O=C(CSc1nc2nccnc2c(=O)n1CCc1c[nH]c2ccccc12)Nc1ccccc1F 20.8%
Cc1cc(Nc2ccc(C)c(C)c2)n2ncnc2n1 14.1%
CN1CCN(C(CNC(=O)c2ccccc2F)c2ccc3c(c2)OCO3)CC1 (stereo not given) 22.5%
CCOC(=O)c1c(C)[nH]c(CCC(=O)NCCCN2CCN(c3cccc(Cl)c3)CC2)c1C 13.5%
Cn1c(SCC(=O)NC2CCCCC2)nnc1-c1cc2ccccc2o1 -2.43%
O=C(c1ccc(Cl)cc1)n1nc(-c2cccnc2)nc1NCc1ccc(F)cc1 14%
CCc1cc2c(cc3c(=O)n(CC(=O)N4CCN(c5cc(Cl)ccc5C)CC4)ncn32)s1 11.6%
CCCc1nc2c3ccccc3ccn2c1Cc1ccccc1C(F)(F)F -67.8%
COc1cccc(-c2nnc(SCC(=O)N3CCC(C)CC3)o2)c1 42.2%
CCn1c(C(=O)Nc2cc(Cl)ccc2C)cc2sc(Cl)cc21 5.74%
COc1cccc2c1cc1c(=O)n(CC(=O)N3CCN(c4cccc(Cl)c4)CC3)nc(C)n12 7.4%
CCN(CC)S(=O)(=O)c1ccc2c(c1)c(=O)c(C(=O)N1CCN(c3cccc(Cl)c3)CC1)cn2C 15.9%
CCCCc1nn2c(=O)cc(COC(=O)c3ccc(NC(=O)c4ccccc4C)cc3)nc2s1 6.4%
Cc1ccc(-c2nnc3c4ccccc4c(C)nn23)cc1NC(=O)c1cccc(Br)c1 6.34%
COc1ccc(-c2noc(-c3ccc(N4CCN(c5ccccc5)CC4)c([N+](=O)[O-])c3)n2)cc1OC 22.5%
CCc1cccc(-n2nnc(-c3nsc(NC(=O)c4ccc(C)cc4)n3)c2C)c1 18.4%
COC(C[C@@H]1O[C@@H]1C(=O)[C@H](C)OCc1ccccc1)OC 13%
COc1cc(C(=O)Nc2ccc(OCc3cc(=O)n4ccc(C)cc4n3)cc2)cc(OC)c1OC 0.643%
Cc1cccc(CCNS(=O)(=O)c2ccc(S(=O)(=O)NC3CCCC3)cc2)c1 -9.75%
O=C(/C=C/c1ccccc1)N1CCN(Cc2cc(=O)n3nc(-c4ccccc4F)sc3n2)CC1 0.573%
CCN1CCN(Cc2c(O)ccc3oc(C)c(C(=O)Nc4ccc(C)cc4C)c23)CC1 9.49%
CCOc1ccc(/C=C(\C#N)c2nc3ccccc3c(=O)[nH]2)cc1OC 29%
Cc1ccc(S(=O)Cc2ccc(C(=O)N3CCN(C4CCCCC4)CC3)o2)cc1 (stereo not given) -22.5%
CCC(=O)N1CCc2cc(S(=O)(=O)NC(Cc3ccccc3)C(=O)NCc3ccccc3)ccc21 (stereo not given) 16.9%
O=C(Nc1ccccc1Br)c1cc(CN2CCCC2)on1 -6.37%
Cc1cc2nc(-c3ccc(F)cc3)c(Cc3ccsc3)n2c(C)c1Br 13.7%
Cc1cccc(CCNC(=O)c2ccc3c(c2)nc2n3CCC(C)C2)c1 (stereo not given) 5.91%
Cc1ccc(NC(=O)C2CCN(S(=O)(=O)c3cc(-c4noc(C)n4)ccc3C)CC2)c(C)c1 -6.47%
COc1cccc(CNC(=O)c2ccc3c(c2)N(Cc2ccc(C(F)(F)F)cc2)C(=O)c2ccccc2S3)c1OC 8.14%
CCOC(=O)c1cc(-c2ccc(OC)c(S(=O)(=O)Nc3ccc(OC)cc3OC)c2)on1 14.4%
O=C(Nc1ccc(O)c(-c2nc3ccccc3o2)c1)c1ccc(-c2cccc(Cl)c2)o1 23.1%
CCOc1ccccc1CNCc1c(C(=O)O)c(C)n(Cc2ccc(C)cc2)c1C -8.38%
Cc1c(NC(=O)c2cc(=O)c3ccccc3o2)c(=O)n(-c2ccccc2)n1C 22.7%
CC(C)CC(N=C1NC(C)(C)Cc2ccccc21)C(=O)O (stereo not given) -13.2%
CCOC(=O)c1c(C)[nH]c(C)c1S(=O)(=O)NCC(=O)NCc1cccc(C)c1 -15.8%
COc1ccc(CCNS(=O)(=O)c2cccc([N+](=O)[O-])c2)cc1 -3.92% [at 1.82 µM]
Cc1cccc(NC(=O)Cn2cc(S(=O)(=O)Cc3ccccc3Cl)c3ccccc32)c1 14.7%
Cc1c(NC(=S)NC(=O)CCc2ccccc2)c(=O)n(-c2ccccc2)n1C -15.5%
CCOC(=O)c1cnc2c(C)cc(Cl)cc2c1NCCc1ccc(OC)c(OC)c1 15%
CCOc1ccc(-c2ccc(SCC(=O)N3CCOCC3)nn2)cc1 -8.68%
COC(=O)c1cc2occc2n1Cc1nc(-c2ccc(C)cc2)oc1C 10.7%
COc1ccc(CNc2nc(-c3ccc(Cl)cc3)cc(C(F)(F)F)n2)cc1 23.9%
Cc1cccc(NC(=O)c2ccc(F)c(S(=O)(=O)N(C)C3CCCCC3)c2)c1 20.7%
N/C(=N\OC(=O)CCn1cccc(C(F)(F)F)c1=O)c1ccc(OC(F)(F)F)cc1 2.9%
COc1ccc(-c2ccc(CCC(=O)O)n2-c2ccc(O)cc2)cc1 -16.9% [at 9.22 µM]
COc1ccc(Br)cc1C1CC(=O)Nc2c1c(C)nn2-c1nc(C)cc(C)n1 (stereo not given) 10.5% [at 9.22 µM]
O=C(Nc1c(C(=O)N2CCN(c3ccc(F)cc3)CC2)oc2ccccc12)c1ccco1 0%
Cc1ccc(S(=O)(=O)NCc2cn3ccsc3n2)c(C)c1 -1.93%
CCN1CCN(CCCNC(=O)c2ccc3c(c2)sc2nc(-c4ccc(OC)cc4)cn23)CC1 -44.4%
Cc1cc(Br)ccc1NC(=O)Cn1cnc2sc(C)c(S(=O)(=O)N3CCN(C)CC3)c2c1=O 2.06%
COc1ccc(C)cc1S(=O)(=O)NCCc1ccccc1 1.56%
NNC(=O)CSc1nnc(-c2ccccc2)n1-c1ccccc1 -9.48%
CCOc1cccc2cc(-c3cn4c(n3)sc3cc(C)ccc34)c(=O)oc12 6.67%
O=C(Nc1cc(-c2nc3ncccc3o2)ccc1Cl)c1ccco1 2.94%
CCCSc1nc2sc3c(c2c(=O)n1-c1cccc(Br)c1)CC(C)(C)OC3 5.65%
O=C(OCc1ccc(-c2ccccc2)cc1)c1cccc(O)c1 -90.7%
COc1cccc(N2CCN(C3CC(=O)N(c4ccc(Cl)cc4)C3=O)CC2)c1 (stereo not given) 9.45%
CCc1ccccc1NC(=O)CSc1nnc(-c2ccccc2)c(-c2ccccc2)n1 11.4%

Potency, active:
COCCCNC(=S)N1CCN(c2nc(-c3cccc(OC)c3)cs2)CC1 14.1 µM
Clc1ccc(Nc2nc(-c3cccs3)cs2)nc1 8.91 µM
Brc1ccc2c(c1)NC(c1cccnc1)=NC(c1ccccc1)=N2 35.5 µM
CCCc1c(C(=O)O)cnn1-c1ccc(Cl)cc1 20 µM
Cc1cc([N+](=O)[O-])c(NC2CCCCC2)c([N+](=O)[O-])c1 35.5 µM
O=C(Nc1ccccc1N1CCCCC1)c1cccc(F)c1 12.6 µM
Clc1ccc(CSc2nncn3c2cc2occc23)cc1 25.1 µM
CCc1cc(C(c2ccccc2OC)N2CCOCC2)c(NC(=O)c2ccccc2)s1 (stereo not given) 20 µM
O=C1c2ccccc2S(=O)(=O)N1CC(O)Cn1c2ccccc2c2ccccc21 (stereo not given) 11.2 µM
COC(=O)c1sc(=S)n(-c2ccc(Cl)cc2)c1C 12.6 µM
CC1CCN(c2oc(-c3ccccc3F)nc2C#N)CC1 15.8 µM
CSC(=S)N/N=C/c1c[nH]c2ccccc12 12.6 µM
Cc1cccc(OCCSc2nc3ccccc3n2CC(=O)N2CCCCC2)c1C 35.5 µM
O=c1onc(-c2cccs2)n1Cc1ccccc1 12.6 µM
CCCn1c(=O)c(-c2ccccc2)c(O)c2ccccc21 22.4 µM
O=S(=O)(NCc1ccc(Cl)cc1Cl)c1cccs1 8.91 µM
COc1ccccc1C1=CC(=O)C[C@H](c2ccc(F)cc2)C1 15.8 µM
COc1ccc(-c2onc(C)c2C)cc1S(=O)(=O)NCCc1ccccc1 15.8 µM
Fc1ccc2nc(Nc3nc4c(s3)CCCC4)sc2c1 2.24 µM
CC1CC2=C(CC1/C=N/NC(N)=S)C(C)(C)CCC2 (stereo not given) 22.4 µM
